High-throughput results deposited in PubChem BioAssay by National Center for Advancing Translational Sciences (NCATS).
Vaccinia Venus – vaccinia inhibition (Venus reporter); 0.46% of 330,000 active; Vaccinia virus Venus reporter expression, fluorescence; AID 720580; Potency, µM (top dose mostly 36.5 µM), inactives show top-dose activity change, negative = inhibition, hits mostly inhibitors; calls by dose curve; tested in A549 cells; note: nearly all actives have a fitted effect of over 30% in size
VACV mCherry inh – vaccinia inhibition (mCherry reporter) | Vaccinia virus mCherry reporter infection, fluorescence | Potency, µM (series often up to 36.5 µM), for the others: top-dose activity change, negative = inhibition, hits mostly inhibitors | 0.63% of 310,000 active | AID 720579; calls by dose curve; tested in A549 cells; note: nearly all actives have a fitted effect of over 35% in size
Giardia FBPA inh-1 – Giardia lamblia aldolase inhibition; A8B2U2; Potency, µM (doses to about 59.6 µM), inactives show at the top dose activity, negative = inhibition, hits mostly inhibitors; 0.71% of 290,000 active; AID 2451; purified Giardia FBPA; note: nearly all actives have a fitted effect of over 55% in size
Target sequence (A8B2U2 whole entry, looked up): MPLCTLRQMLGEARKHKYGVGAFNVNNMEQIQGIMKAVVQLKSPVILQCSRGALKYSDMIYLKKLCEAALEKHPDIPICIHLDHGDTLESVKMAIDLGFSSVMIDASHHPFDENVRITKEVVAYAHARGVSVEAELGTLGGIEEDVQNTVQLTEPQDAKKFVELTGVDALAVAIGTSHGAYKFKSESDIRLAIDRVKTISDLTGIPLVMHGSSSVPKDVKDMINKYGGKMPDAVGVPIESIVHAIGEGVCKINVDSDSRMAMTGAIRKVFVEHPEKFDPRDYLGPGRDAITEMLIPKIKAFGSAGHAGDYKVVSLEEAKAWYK
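Giardia FBPA (40 nM reagent) was preincubated 10 min at RT with compound (up to 57.5 uM final), then substrate plus GAPDH/TPI/NAD/arsenate coupling system with diaphorase/resazurin was added; resorufin fluorescence (525/598 nm) was read after 20 min.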
FMDV inh – antivirals against foot and mouth disease virus | AID 1159524 | 1.2% of 410,000 active | Potency, µM (series often up to 57.9 µM), for inactives: at the top dose activity change, negative = inhibition, usual class: inhibitors | FMDV antiviral cell-based qHTS; calls by dose curve; tested in HEK293T cells; note: read-out not given here; nearly all actives have a fitted effect of over 45% in size
Giardia growth – Giardia lamblia growth inhibition; shares compounds with Giardia FBPA inh-1; Giardia lamblia trophozoite growth inhibition; Potency, µM (top dose mostly 57.5 µM), for the others: top-dose activity change, negative = inhibition, usual class: inhibitors; 5% of 1,500 active;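 note: trophozoites exposed to compound for 48 h at 37 °C; nearly all actives have a fitted effect of over 70% in size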
Mammalian tox – mammalian cytotoxicity of Giardia aldolase inhibitor hits | Potency, µM (doses to about 57.5 µM), without a hit: at the highest dose viability change, negative = toxicity, actives largely listed as inhibitors | 4% of 1,500 active | shares compounds with Giardia FBPA inh-1 | mammalian cell viability counter-screen, qHTS | AID 2786;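 note: Chinese hamster ovary cells used as mammalian cytotoxicity surrogate; viability measured as cellular ATP by luminescence; compound exposure lasted 48 h before reading; nearly all actives have a fitted effect of over 60% in size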
Giardia FBPA inh-2 – confirmation of Giardia fructose-bisphosphate aldolase inhibitors; shares compounds with Giardia FBPA inh-1; purified Giardia aldolase enzyme activity, qHTS; Potency, µM (titrated, usually from 57.5 µM), for the others: at the top dose activity change, negative = inhibition, usual class: inhibitors; 5% of 1,500 active; AID 2787; note: nearly all actives have a fitted effect of over 45% in size
Rabbit aldolase – blocks rabbit muscle aldolase in Giardia aldolase selectivity test. 4% of 1,500 active. AID 2794. Rabbit muscle FBPA enzyme inhibition, selectivity counter-screen. shares compounds with Giardia FBPA inh-1. Potency, µM (doses to about 57.5 µM), without a hit: at the highest dose activity, negative = inhibition, most hits filed as inhibitors; note: nearly all actives have a fitted effect of over 60% in size
Target sequence (P00883 whole entry, looked up): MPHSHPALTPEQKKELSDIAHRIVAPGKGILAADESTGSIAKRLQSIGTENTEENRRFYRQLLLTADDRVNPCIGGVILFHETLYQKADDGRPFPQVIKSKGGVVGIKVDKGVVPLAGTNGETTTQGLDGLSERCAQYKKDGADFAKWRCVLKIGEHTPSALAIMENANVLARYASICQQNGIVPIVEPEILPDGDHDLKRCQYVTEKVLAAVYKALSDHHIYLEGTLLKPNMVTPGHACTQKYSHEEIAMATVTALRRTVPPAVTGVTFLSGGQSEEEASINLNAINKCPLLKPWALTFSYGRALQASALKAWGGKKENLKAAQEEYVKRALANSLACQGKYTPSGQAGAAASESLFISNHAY
GAPDH coupling – counter-screen for Giardia aldolase inhibitors: GAPDH coupling enzyme; shares compounds with Giardia FBPA inh-1; 6% of 1,500 active; AID 2795; GAPDH coupling enzyme counterscreen, biochemical, qHTS; Potency, µM (highest dose often 57.5 µM), for inactives: at the highest dose activity change, negative = inhibition, most hits filed as inhibitors; note: nearly all actives have a fitted effect of over 55% in size
Active calls of the source: *; i = inactive; ? = inconclusive; . = no result shown; [ ] = dose if it differs, or a comment. Sampled rows, rich in hits. Any-hit rate of the full collection: about 2.2%. Unless noted, calls come from the whole dose curve; as a rule, active = well fitted curve in the direction sought with a large enough effect; inconclusive = small, poorly fitted or top-dose-only effect, or another doubt; inactive = no such curve, though single readings can be large; an effect the other way counts as inactive or inconclusive. % is set by controls: 0 for no effect and ±100 for the full control effect; potency is the fitted concentration of half-maximal effect.

SMILES	Vaccinia Venus	VACV mCherry inh	Giardia FBPA inh-1	FMDV inh	Giardia growth	Mammalian tox	Giardia FBPA inh-2	Rabbit aldolase	GAPDH coupling
CN(CCOCCOc1ccc2ccccc2c1)Cc1ccccc1	?	-15%	2%	-7%	.	.	.	.	.
Cn1ccnc1SC(C(=O)O)c1ccccc1 (configuration not stated)	.	.	14µM*	-4%	?	20%	5%	6%	3%
CCCCCCNC(=O)N[C@H](Cc1ccc(O)cc1)C(=O)NCCC[C@H]1CN2C(=NC[C@H]2CCC)N1CC1CCC1	.	.	16µM*	.	-18%	5%	-1%	-2%	4%
CCNC(=S)N/N=C/c1ccc(C(=O)O)cc1	-1%	i	18µM*	-5%	2%[10.4 µM]	11%	7%	7%	20%
CC(=O)C(C(C)=O)c1c(Cl)c(O)c(O)c2c(C(=O)c3ccccc3)coc12	?	i[1.46 µM]	18µM*	?	-12%	-16%	?	-24%	-12%
CCOc1ccccc1-c1nnc2n1N=C(c1ccc(OC)cc1)CS2	.	.	0%	.	.	.	.	.	.
CCNC(=S)N/N=C/c1ccc(OCc2ccc(C(=O)OC)cc2)cc1	2%	-17%	-1%	-19%	.	.	.	.	.
CC1CN(CCCCN2C(=O)c3ccccc3C2=O)CC(C)O1 (configuration not stated)	-14%	i	22µM*	-10%	?	18%	2%	2%	2%
Cc1ccc(C)c(OCCOCCN2CC(C)OC(C)C2)c1C (configuration not stated)	.	.	18µM*	3%	-2%[10.4 µM]	-1%	6%	5%	0%
CC1(C)CC(Cc2nc(=S)[nH][nH]2)C(=O)O1 (configuration not stated)	.	.	6.3µM*	-7%	3%	-8%	5%	8%	8%
CN(CC(=O)NCc1ccc(F)cc1)Cc1ccc(Br)cc1	-13%	?	-3%	-2%	.	.	.	.	.
C/C(CS(=O)(=O)c1ccc(Cl)c(Cl)c1)=N/NC(N)=S	-28%	-27%	?	7%	.	.	.	.	.
O=S(=O)(c1ccc(OC(F)(F)F)cc1)N1CCN(c2nc(-c3cccs3)nc3ccccc23)CC1	-21%	-4%	.	.	.	.	.	.	.
Cc1ccc(NC(=O)CN(C)CC(=O)Nc2ccccc2Oc2ccccc2)cc1	-1%	1%	13µM*	-2%	-26%	-5%	-1%	-3%	3%
CN1CCC(NCCC(c2ccc(F)cc2)c2ccc(Cl)cc2)CC1 (configuration not stated)	11µM*	?	14µM*	-7%	?	20µM*	7%	8%	-3%
CC(C(=O)Nc1ccccc1C(F)(F)F)N1CCN(C)CC1 (configuration not stated)	.	.	16µM*	2%	-7%[10.4 µM]	9%	4%	-3%	13%
COc1ccc(CNC(=O)CNC(c2ccccc2)c2ccccc2)cc1OC	-13%	-18%	4%	7%	.	.	.	.	.
COc1ccc(-c2nn(CCC(=O)O)cc2/C=N/NC(N)=S)cc1	-7%	-11%	16µM*	-9%	3%[10.4 µM]	18%	1%	2%	11%
COC(=O)C1=C(O)/C(=C\c2cc(C)n(-c3ccccc3F)c2C)N=C1C	11%	-15%	13µM*	17%	-14%	-2%	-18%	-22%	-26%
O=C(Nc1ccc(F)cc1F)c1cc(=O)n(-c2ccccc2)c(=O)[nH]1	3%	i	7.9µM*	3%	27%	-11%	-7%	4%	-2%
CCOC(=O)Cc1csc(NC(=O)CN2CCOCC2)n1	-20%	-14%	14µM*	7%	0%[10.4 µM]	1%	4%	5%	15%
c1nc(SSc2ncc3n[nH]nc3n2)nc2n[nH]nc12	3%	43%	.	.	.	.	.	.	.
Oc1cccc2nc3ccccc3nc12	5%	2%	18µM*	10%	-2%[10.4 µM]	-10%	?	-21%	?
Cc1cc(C)c2c(NC(=S)NC(=O)c3ccccc3)nn(C)c2n1	-2%	i	18µM*	2%	-12%[10.4 µM]	-12%	10%	5%	10%
CC1CN(CCOCCSc2ccccc2)CC(C)O1 (configuration not stated)	-13%	i	-6%	-11%	.	.	.	.	.
SMILES	Vaccinia Venus	VACV mCherry inh	Giardia FBPA inh-1	FMDV inh	Giardia growth	Mammalian tox	Giardia FBPA inh-2	Rabbit aldolase	GAPDH coupling
COc1cccc(CN(C)CC(=O)Nc2cccc3ccccc23)c1	-5%	i	18µM*	-18%	2%[10.4 µM]	-9%	2%	5%	8%
O=C(Nc1nnc(-c2ccco2)o1)c1ccc(N2C(=O)CCC2=O)cc1	0%	-3%	18µM*	11%	60%	18%	8%	3%	4%
COCCN1CCc2[nH]c(=S)[nH]c(=O)c2C1	-2%	-4%	?	-13%	.	.	.	.	.
CNc1n[nH]c(=S)s1	-5%	i	18µM*	-4%	-17%	1%	-1%	-4%	12%
COc1ccc(S(=O)(=O)c2c(Nc3ccc(C)cc3C)sc(C(=O)c3ccc(F)cc3)c2N)cc1	-12%	-15%	.	2%	.	.	.	.	.
C/C(CCC1CC(C)OC1=O)=N\NC(N)=S (configuration not stated)	.	.	15%	4%	.	.	.	.	.
OC(c1cc(C(F)(F)F)nc2c(C(F)(F)F)cccc12)C1CCCCN1 (configuration not stated)	?	?	-13%	?	.	.	.	.	.
COc1ccc(OC)c(NC(=O)CN(C)CC(=O)Nc2ccccc2Br)c1	-12%	-8%	18µM*	-29%	-14%	8%	-4%	7%	6%
COc1ccccc1OCC#CCN1CCOCC1	4%	-7%	11µM*	24%	5%[10.4 µM]	0%	1%	2%	14%
